TDP1 cell CPT – qHTS for Inhibitors of human tyrosyl-DNA phosphodiesterase 1 (TDP1): qHTS in cells in presence of CPT | chicken DT40 Tdp1-/-;hTDP1 cells + 20 nM CPT, ATP luminescence, 48 h | Potency, µM (top dose mostly 46.2 µM), inactives show at the top dose activity change, negative = growth inhibition, usual class: inhibitors | hit rate 12% among 420,000 | AID 686979, 2013; note: potency is the fitted concentration of half-maximal effect; % is set by controls: 0 for no effect and ±100 for the full control effect; nearly all actives have a fitted effect of over 55% in size
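Chicken DT40 Tdp1-/- cells stably complemented with human TDP1 were seeded at 400 cells/well in medium containing 20 nM camptothecin, exposed to pin-transferred compounds, and grown at 37 °C for at least 48 hr. Viability was read as ATP luminescence.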
BCR signal inh – qHTS Assay to Find Inhibitors of Chronic Active B-Cell Receptor Signaling | Potency, µM (highest dose often 46.1 µM), for the others: at the highest dose activity change, negative = inhibition, hits mostly inhibitors | ABC-DLBCL IkBa-CBG/CBR reporter, luminescence ratio, 4 h | AID 493014, 2011 | hit rate 0.05% among 340,000; active = well fitted inhibition curve with a large enough effect in the signal ratio, with a control signal flat, not every such curve was filed as active; inconclusive = small, poorly fitted or top-dose-only effect, or effect the other way, or a change in a side signal; the % refers to the signal ratio;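 note: potency is the fitted concentration of half-maximal effect; plate controls were basal doxycycline-induced cells for no effect and cells given 10 µM MG132 for full effect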
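TMD8 ABC-DLBCL cells carrying doxycycline-inducible green luciferase fused to IkappaBalpha plus unfused red luciferase were exposed to compounds (up to 46 uM) for 4 hrs at 37C. Activity came from the overlap-corrected green/red luminescence ratio.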
SW480 rereplic – A quantitative high throughput screen for small molecules that induce DNA re-replication in SW480 colon adenocarcinoma cells; SW480 DNA re-replication, Hoechst DNA content imaging, 48 h; Potency, µM (highest dose often 46.1 µM), for the others: at the highest dose re-replication activation, usual class: activators; hit rate 1.8% among 340,000; note: potency is the fitted concentration of half-maximal effect; % of control where 0% means no effect; nearly all actives have a fitted effect of over 55% in size
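250 cells/well; 23 nL cpd via pin tool; 48 hr, 37 C, 5% CO2; Hoechst 40 min; imager read of total nuclear intensity, ex 405/em 500-530 nm.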
MCF10A rereplic – A quantitative high throughput screen for small molecules that induce DNA re-replication in MCF 10a normal breast cells. MCF 10A DNA re-replication, Hoechst nuclear intensity, 48 h. Potency, µM (titrated, usually from 46.1 µM), inactives show at the top dose activity, positive = re-replication, usual class: activators. hit rate 2.9% among 350,000. AID 624296, 2012; note: potency is the fitted concentration of half-maximal effect; % of control where 0% means no effect; nearly all actives have a fitted effect of over 50% in size
TDP1 cell noCPT – qHTS for Inhibitors of human tyrosyl-DNA phosphodiesterase 1 (TDP1): qHTS in cells in absence of CPT | DT40 Tdp1-/- hTDP1 cells, no CPT, ATP luminescence, 48 h | Potency, µM (titrated, usually from 46.2 µM), inactives show top-dose activity change, negative = growth inhibition, usual class: inhibitors | hit rate 15% among 420,000 | AID 686978, 2013; note: potency is the fitted concentration of half-maximal effect; % is set by controls: 0 for no effect and ±100 for the full control effect; nearly all actives have a fitted effect of over 55% in size
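Growth of hTDP1-complemented DT40 Tdp1-knockout cells is measured by ATP luminescence after at least 48 hr compound exposure at 37 °C, with DMSO substituting for the 20 nM CPT used in the parallel screen.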
IL-1B inflam inh – qHTS for Inhibitors of Inflammasome Signaling: IL-1-beta AlphaLISA Primary Screen | activity change, % at 57.5 µM | hit rate 4.7% among 360,000 | THP-1 LPS/ATP IL-1B secretion, AlphaLISA, 16 h; stronger effect = lower value; in the data active = activity change below about -50%; inconclusive = mostly about -30% to -49%; note: % is set by controls: 0 for no effect and ±100 for the full control effect
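Secreted IL-1B measured by AlphaLISA bead assay after 16 h compound exposure of THP-1 cells; compounds (final up to 57.5 uM) added 1 h before LPS (250 ng/mL) and ATP (1.25 mM) stimulation; lower signal means less secretion.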
* hit, by the source's call; ? = inconclusive; / = not tested or not shown; ! = repeats disagree. The list is not random: actives were taken first. Their share in the collection is about 19%. Unless noted, calls come from the whole dose curve; as a rule, active = well fitted curve in the direction sought with a large enough effect; inconclusive = small, poorly fitted or top-dose-only effect, or another doubt; inactive = no such curve, though single readings can be large; an effect the other way counts as inactive or inconclusive.

SMILES | TDP1 cell CPT | BCR signal inh | SW480 rereplic | MCF10A rereplic | TDP1 cell noCPT | IL-1B inflam inh
CN1CCN(c2ccc(/C=C3\C(=O)NC(=S)N(c4cccc(Br)c4)C3=O)o2)CC1 | 16µM* | ? | 3% | ? | 16µM* | -13
CC(=NCCO)c1c(O)n(C)c(=O)n(C)c1=O | -8% | 9% | -1% | -5% | -1% | 14
O=C(C1CC(c2ccc(F)cc2)=NO1)N1CCC2(CC1)OCCO2 (configuration not stated) | 0% | 9% | -3% | 7% | -2% | -13
CCOC(=O)[C@]12Cc3ccccc3[C@H]1N(Cc1ccccc1)C(=O)c1cc(F)c(F)cc12 | ? | / | / | / | 23µM* | -67*
CC(N)Cc1ccccc1Sc1ccc(O)cc1 (configuration not stated) | / | 0% | / | / | / | /
CCOP(=O)(OCC)c1nc(-c2ccc(F)cc2)oc1NCc1ccccc1 | ? | 2% | -18% | 4.1µM* | -52% | -54*
c1ccc(CN2CCN(Cc3ccc4ccccc4c3)CC2)cc1 | 18µM* | -3% | -4% | 2% | 16µM* | -18
Cc1cc(OCC(=O)N[C@@H](Cc2ccccc2)C(=O)O)c2c3c(c(=O)oc2c1)CCC3 | -1% | 14% | -6% | 4% | -2% | 1
O=C(C[N+]12CCC(CC1)C(CO)C2)c1ccc(Br)cc1 (configuration not stated) | -3% | ? | -6% | 14% | -4% | 14
C[C@]12CCC3[C@@H](CC[C@@H]4C[C@H](O)CC[C@]34C)[C@@H]1CCC2=O (some centres not stated) | ? | -7% | 16% | ? | ? | 16
Cc1ccc(/C=C2\C(=O)NC(=S)N(c3cccc(F)c3)C2=O)o1 | 18µM* | 5% | 6% | 9% | ? | 15
CO[C@H]1C=C2CCN(C)[C@H]2C2c3cc4c(cc3C(=O)O[C@@H]21)OCO4 (some centres not stated) | -15% | -15% | -8% | 12% | -4% | 10
CCCCn1c(O)c(C(C)=NCCc2c[nH]c3ccccc23)c(=O)[nH]c1=O | ? | 4% | -12% | -1% | 16µM* | -9
CN(C)CCNC(=O)c1cccn(Cc2cccc(C(F)(F)F)c2)c1=O | 23µM* | ? | 16% | ? | ? | -11
O=C(Cn1c(=O)oc2cc(S(=O)(=O)N3CCCC3)ccc21)Nc1cccc(C(F)(F)F)c1 | 13µM* | 9% | 35% | ? | 15µM* | 4
COC(=O)C1=C(C(=O)OC)SC2(S1)C(C(=O)OC)=C(C(=O)OC)Sc1c2ssc1=O | 0.092µM* | / | 1µM* | ? | 0.18µM* | -95*
O=C(Nc1ccc(Cl)c(C(F)(F)F)c1)C1CCCN(S(=O)(=O)c2cccc3cccnc23)C1 (configuration not stated) | 7.3µM* | -6% | / | / | 6.5µM* | /
Clc1cccc(CNCCc2c[nH]c3ccccc23)c1 | ? | 1% | ? | ? | ? | -92*
CC1CN(C(=S)Nc2cccc(Cl)c2)CC(C)O1 (configuration not stated) | -11% | ? | -8% | -1% | 4% | 26
COc1ccc(/C=C/C(=O)c2c(O)n(CCC3=CCCCC3)c(=O)[nH]c2=O)cc1 | 6.5µM* | -1% | -1% | 7.3µM* | ? | -16
CN1CC(CO)=C[C@H]2c3cccc4[nH]cc(c34)C[C@H]21 | 9% | / | / | / | -1% | /
COC(=O)[C@]1(C)N[C@H](CN(C)S(=O)(=O)c2ccc(-c3ccccc3)cc2)[C@@H]2C(=O)N(Cc3ccccc3)C(=O)[C@@H]21 | ? | 0% | 4% | ? | ? | -5
c1ccc(N2[C@@H]3CC[C@H]2c2ccccc2C3)cc1 | ? | / | / | / | ? | 33
O=C1Nc2cc(Cl)c(Cl)cc2N2CCNC[C@H]12 | -31% | / | / | / | ? | /
C/C(=C\c1csc(C)n1)[C@@H]1C[C@@H]2O[C@]2(C)CCC[C@H](C)[C@H](O)[C@@H](C)C(=O)C(C)(C)[C@@H](O)CC(=O)O1 | 0.0012µM* | / | ? | ? | 0.0013µM* | /
